# Screening data: PubChem, National Center for Advancing Translational Sciences (NCATS)
# Shown are actives, neighbours in structure and some others; about 10% of the full set was active somewhere.
# NIH3T3 tox – Cytotoxic Profiling in NIH 3T3 Cell Line of Diverse Libraries Using Quantitative High-Throughput Screening. AID 1345082, 2018. 94,000 tested, 4.3% active. Potency, µM (series often up to 96.7 µM), for the others: top-dose activity change, negative = cytotoxicity, most hits filed as inhibitors. NIH 3T3 viability, CellTiter-Glo ATP luminescence, 48-72 h; further: nearly all actives have a fitted effect of over 55% in size
#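 Viability of NIH 3T3 cells after 48 or 72 hr compound treatment at 37 °C was assessed by CellTiter-Glo, with luminescence imaged following a 10 min room-temperature step.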
# HEK293 tox – Cytotoxic Profiling in HEK 293 Cell Line of Diverse Libraries Using Quantitative High-Throughput Screening | Potency, µM (doses to about 115 µM), for the others: at the highest dose activity change, negative = cytotoxicity, usual class: inhibitors | AID 1345083, 2018 | 94,000 tested, 6.6% active | HEK 293 viability, ATP luminescence (CellTiter-Glo), 48-72 h; further: nearly all actives have a fitted effect of over 60% in size
#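 HEK 293 seeded at 250 cells/well receive compound via pintool. After 48 or 72 hr at 37 degree Celsius, 5% CO2 and 95% humidity, CellTiter-Glo is dispensed and luminescence read following 10 min at room temperature.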
# NPR1 antag – Natriuretic polypeptide receptor (hNpr1) antagonism - Primary qHTS; Atrial natriuretic peptide receptor 1 (Homo sapiens), P16066; HEK293 hNpr1 GloSensor cGMP, ANP-stimulated luminescence; Potency, µM (top dose mostly 46.3 µM), for the others: at the highest dose activity change, negative = inhibition, most hits filed as inhibitors; 76,000 tested, 1.6% active; AID 1347048, 2019; calls by dose curve; further: nearly all actives have a fitted effect of over 60% in size
#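 Compound pre-incubated 30 min at room temperature on GloSensor-loaded HEK293 cells stably carrying hNpr1 and the pGS-40F cGMP biosensor. Stimulation uses hNppA at 0.1 nM final; luminescence is taken at baseline and 20 min post-agonist.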
# GPT2 inhibitor – Primary qHTS assay for inhibitors of Glutamate pyruvate transaminase 2 (GPT2). Potency, µM (doses to about 57.7 µM), for the others: at the top dose activity change, negative = inhibition, most hits filed as inhibitors. Alanine aminotransferase 2 (Homo sapiens), Q8TD30. 100,000 tested, 0.25% active. Recombinant GPT2, coupled pyruvate oxidase/HRP Amplex Red fluorescence; further: nearly all actives have a fitted effect of over 60% in size
#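 Fluorescence of coupled pyruvate oxidase/HRP/Amplex Red system (50uM Amplex, 30 min, dark) reports pyruvate formed by GPT2. Enzyme reaction: 10ng/uL GPT2, 2mM L-alanine, 250uM a-KG, 30 min room temperature, pH 7.5; 50uM AOA control.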
# Luciferase inh – Firefly luciferase inhibition profiling of diverse chemical library using quantitative high-throughput screening; Luciferin 4-monooxygenase (Photinus pyralis), P08659; Potency, µM (top dose mostly 115 µM), most hits filed as inhibitors; purified P. pyralis luciferase, luminescence, biochemical; 76,000 tested, 2.5% active; further: nearly all actives have a fitted effect of over 65% in size
# Target sequence (P08659 whole entry, looked up): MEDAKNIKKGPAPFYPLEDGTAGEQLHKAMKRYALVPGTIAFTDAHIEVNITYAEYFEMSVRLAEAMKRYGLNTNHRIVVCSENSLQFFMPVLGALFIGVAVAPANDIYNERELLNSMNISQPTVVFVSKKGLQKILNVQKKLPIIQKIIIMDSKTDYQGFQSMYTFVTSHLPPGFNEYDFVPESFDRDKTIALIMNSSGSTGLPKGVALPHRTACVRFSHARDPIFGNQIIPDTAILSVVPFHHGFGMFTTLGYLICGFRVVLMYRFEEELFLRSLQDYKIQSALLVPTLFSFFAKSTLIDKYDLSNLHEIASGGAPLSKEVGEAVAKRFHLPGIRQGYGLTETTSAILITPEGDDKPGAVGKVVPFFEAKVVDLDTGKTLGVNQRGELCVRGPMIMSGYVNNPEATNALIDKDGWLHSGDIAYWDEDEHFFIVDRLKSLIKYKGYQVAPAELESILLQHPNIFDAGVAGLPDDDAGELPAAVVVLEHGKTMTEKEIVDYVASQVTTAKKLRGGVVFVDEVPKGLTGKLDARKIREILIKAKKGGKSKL
#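 Luminescence read by CCD imaging after purified firefly luciferase (10nM final) was added to substrate buffer holding 10uM D-luciferin and 10uM ATP, pH 7.5, pre-dosed with compound.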
# Starred values were filed as active, the others as inactive; i = inactive; u = inconclusive; x = not tested or not shown; ! = repeats disagree; [ ] = remark or other dose. Unless noted, the call rests on the fitted dose curve; in most records, active means well fitted curve in the direction sought with a large enough effect; inconclusive means small, poorly fitted or top-dose-only effect, or another doubt; inactive means no such curve, though single readings can be large; an effect the other way counts as inactive or inconclusive. On the % scale 0 is the no-effect control and ±100 the full control effect; potency means the concentration at half of the fitted maximal effect.
SMILES,NIH3T3 tox,HEK293 tox,NPR1 antag,GPT2 inhibitor,Luciferase inh
COc1cccc(C(=O)NCCn2ccn3nc(-c4ccc(C)c(C)c4)cc3c2=O)c1,-9%,-20%,-19%,i,u
Cc1ccc(OCc2nc(C3CN(C(=O)CCc4nc5ccccc5s4)C3)no2)cc1,u,u,u,i,i
Cc1ccc(-c2cccc(CN3CCCC3C(=O)N3CCCCC3)c2)cc1Cl (stereo not drawn),32µM*,32µM*,x,x,x
CCn1nccc1C(=O)N1CCC(OCC2CC2)C1 (stereo not drawn),u,-21%,1%,1%,i
c1ccc(-c2noc(-c3cncnc3Nc3ccc4c(c3)OCO4)n2)cc1,-15%,-14%,1%,i,i
CN1c2cccnc2CN(CC2CCCCC2)CC[C@H]1CO,50µM*,u,-2%[70.6 µM],0%[88.5 µM],i
Clc1cccc(-c2noc(-c3ncn4c3COC(c3ccccc3Cl)C4)n2)c1 (stereo not drawn),-12%,-18%,-3%,u,u
O=C(NCCn1ccn2nc(-c3ccc(F)cc3)cc2c1=O)c1ccoc1,u,50µM*,-13%,i,u
O=C(Nc1cccc(-c2nnc3n2CCCC3)c1)Nc1ccccc1F,-13%,-11%,-8%,i,i
COc1ccccc1-c1[nH]nc2ncc(-c3cccc(F)c3)nc12,x,x,x,-6%[88.5 µM],x
O=C(NCc1ccco1)C1CCCCC(=O)N1Cc1ccccc1 (stereo not drawn),-10%,1%,x,u,x
CNC(=O)C1CN(c2ccccc2)C(=O)N1 (stereo not drawn),-9%[174 µM],4%[230 µM],-14%[70.6 µM],i,i
COc1ccc(NC(=O)CN2C(=O)NC(c3ccc(Cl)cc3)C3=C2COC3=O)cc1Cl (stereo not drawn),25µM*,u,-21%,i,u
CC(=O)NC1(C)CCN(Cc2ccc(-c3cccc(F)c3)cc2)C1 (stereo not drawn),89µM*,u,-15%[70.6 µM],4%[88.5 µM],i
O=C(NCc1cccnc1)c1ccc2nnc(-c3ccoc3)n2c1,3%[138 µM],i,x,i,x
COc1cc(OC)cc(C(=O)N2CCC3(CC2)NC(=O)N(c2ccc(F)cc2)N3)c1,25µM*,28µM*,-26%,u,i
COc1ccccc1-c1ccc(C(=O)N2CCC(C(=O)NCCCc3ccccc3)CC2)cc1,u,79µM*,x,i,x
CC(=O)N1CCCN(Cc2nnc(C(=O)N3CCC[C@@H]3c3cccc(F)c3)n2-c2cccnc2)CC1,22µM*,35µM*,-1%,-16%,i
CN(Cc1cccc(N2CCN(S(=O)(=O)c3ccccc3C(F)(F)F)CC2)c1F)S(C)(=O)=O,u,35µM*,x,x,x
CCOc1ccc(C(=O)Nc2ccc3c(c2)CCC(=O)N3CC(C)C)cc1,u,28µM*,u,i,i
COc1cc(C)c(-c2nc(CN3CCOC(CCN)C3)c(C)o2)cc1C (stereo not drawn),u,45µM*,1%,-7%,i
Cc1ccc([S+](=O)([O-])NC2CCCN(Cc3ccc(-c4cc(C)cc(C)c4)cc3)C2)cc1 (stereo not drawn),u,40µM*,x,-13%,x
CN(CC1CCOCC1)C(=O)c1ccc(Br)o1,u,-14%,0%,i,i
O=C(C1CCCC1)N1CCC(Cc2noc(C3CCOCC3)n2)C1 (stereo not drawn),-18%,-22%,x,5%,x
